# Reference: PubChem BioAssay (NCATS)
# Records with an inconclusive call do not appear. A call without a number means that no potency is given here. The source made the active and inactive calls. Calls follow the shape of the dose curve; as a rule, active = well fitted inhibition curve with a large enough effect; inconclusive = small, poorly fitted or top-dose-only effect; inactive = flat fitted curve, though single readings scatter.
# Assays:
# Test in all cases: qHTS profiling for inhibitors of Plasmodium falciparum proliferation (AID 504749); also: nearly all actives have a fitted effect of over 60% in size
# Conditions in all cases: P. falciparum in erythrocytes, SYBR Green DNA, 72 h; series mostly up to 12.8 µM
# [1] = test system: 3D7
# Method in brief: (§1)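 Parasite proliferation within erythrocytes, 72 h exposure. Endpoint: SYBR Green I fluorescence after overnight lysis at room temperature. Controls: 0.29 uM artemisinin, DMSO.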
# [2] = test system: ATS189
# Method in brief: as §1
# [3] = test system: CP185
# Method in brief: as §1
# [4] = test system: CP191
# Method in brief: as §1
# [5] = test system: CP192
# Method in brief: as §1
# [6] = test system: CP194
# Method in brief: as §1
# [7] = test system: CP203
# Method in brief: as §1
# [8] = test system: CP211
# Method in brief: as §1
# [9] = test system: CP215
# Method in brief: as §1
# [10] = test system: CP247
# Method in brief: as §1
# [11] = test system: CP262
# Method in brief: as §1
# [12] = test system: CP269
# Method in brief: as §1
# [13] = test system: CP291
# Method in brief: as §1
# [14] = test system: CP305
# Method in brief: as §1
# [15] = test system: CP325
# Method in brief: as §1
# [16] = test system: DIV17
# Method in brief: as §1
# [17] = test system: DIV30
# Method in brief: as §1
# [18] = test system: PC15
# Method in brief: as §1
# [19] = test system: TAB113
# Method in brief: as §1
# [20] = test system: TAB165
# Method in brief: as §1
# Potency is read from the fitted curve at half-maximal effect.
Structure (SMILES),Potency [1],Potency [2],Potency [3],Potency [4],Potency [5],Potency [6],Potency [7],Potency [8],Potency [9],Potency [10],Potency [11],Potency [12],Potency [13],Potency [14],Potency [15],Potency [16],Potency [17],Potency [18],Potency [19],Potency [20]
NC[C@@H]1O[C@H](O[C@H]2[C@H](O)[C@H](O[C@@H]3O[C@H](CO)[C@@H](O)[C@H](N)[C@@H]3O)[C@@H](N)C[C@H]2N)[C@@H](O)[C@H](O)[C@@H]1O,inactive,inactive,inactive,inactive,inactive,inactive,inactive,inactive,inactive,inactive,inactive,inactive,inactive,inactive,inactive,inactive,inactive,inactive,inactive,inactive
NCc1ccccc1CC(=O)N[C@@H]1C(=O)N2C(C(=O)O)=C(CSc3nnnn3CC(=O)O)CS[C@@H]12,inactive,inactive,inactive,inactive,inactive,inactive,inactive,inactive,inactive,inactive,inactive,inactive,inactive,inactive,inactive,inactive,–,inactive,inactive,inactive
OCCN1CCN(CCC=C2c3ccccc3Sc3ccc(Cl)cc32)CC1,–,–,–,3.98 µM (active),–,–,inactive,–,–,–,–,–,–,inactive,–,–,–,–,inactive,–
CC[C@H](Cc1c(I)cc(I)c(N)c1I)C(=O)O,inactive,inactive,inactive,inactive,inactive,inactive,inactive,inactive,inactive,inactive,inactive,inactive,inactive,inactive,inactive,inactive,inactive,inactive,inactive,inactive
O=C1O[C@@H]([C@@H](O)CO)[C@@H](O)[C@H]1O,inactive,inactive,inactive,inactive,inactive,inactive,inactive,inactive,inactive,inactive,inactive,inactive,inactive,inactive,inactive,inactive,inactive,inactive,inactive,inactive
COc1cc2nc(N3CCN(C(=O)[C@@H]4COc5ccccc5O4)CC3)nc(N)c2cc1OC,–,inactive,–,7.94 µM (active),–,–,–,–,inactive,–,–,–,–,inactive,inactive,6.75 µM (active),–,inactive,–,–
CN(C)CCOC(=O)[C@@H](c1ccccc1)C1(O)CCCC1,inactive,inactive,inactive,inactive,inactive,inactive,inactive,inactive,inactive,–,inactive,inactive,inactive,inactive,inactive,inactive,inactive,inactive,inactive,inactive
Clc1ccc([C@H](Cn2ccnc2)OCc2csc3c(Cl)cccc23)c(Cl)c1,3.55 µM (active),–,–,–,–,–,5.73 µM (active),–,–,–,inactive,–,–,–,–,7.21 µM (active),5.1 µM (active),–,–,2.24 µM (active)
COc1ccc(OC)c([C@H](O)CNC(=O)CN)c1,inactive,inactive,inactive,inactive,inactive,inactive,inactive,inactive,inactive,inactive,inactive,inactive,inactive,inactive,inactive,inactive,inactive,inactive,inactive,inactive
CN1CCN([C@@H](c2ccccc2)c2ccc(Cl)cc2)CC1,inactive,–,inactive,inactive,inactive,–,–,inactive,–,inactive,inactive,inactive,–,inactive,inactive,–,–,inactive,–,–
CC[C@H]1NC(=O)c2cc(S(N)(=O)=O)c(Cl)cc2N1,inactive,inactive,inactive,inactive,inactive,inactive,inactive,inactive,–,inactive,inactive,inactive,inactive,inactive,inactive,inactive,inactive,inactive,inactive,inactive
CN[C@H]1[C@H](O)[C@@H](O[C@@H]2[C@H](O)[C@@H](O[C@H]3OC(CN)=CC[C@H]3N)[C@@H](N)C[C@H]2N)OC[C@@]1(C)O,inactive,inactive,inactive,inactive,inactive,inactive,inactive,inactive,inactive,inactive,inactive,inactive,inactive,inactive,inactive,inactive,inactive,inactive,inactive,inactive
Clc1ccc(CC[C@H](Cn2ccnc2)Sc2c(Cl)cccc2Cl)cc1,–,–,–,–,–,6.42 µM (active),6.42 µM (active),–,–,–,–,–,5.73 µM (active),–,–,4.05 µM (active),5.73 µM (active),–,3.55 µM (active),1.26 µM (active)
C[C@H]1CS(=O)(=O)CCN1/N=C\c1ccc([N+](=O)[O-])o1,inactive,inactive,inactive,inactive,inactive,inactive,inactive,inactive,inactive,inactive,inactive,inactive,inactive,inactive,inactive,–,inactive,inactive,inactive,inactive
CC(C)(C)NC(=O)[C@@H]1CC[C@@H]2[C@@H]3CC[C@@H]4NC(=O)C=C[C@@]4(C)[C@H]3CC[C@]21C,inactive,inactive,inactive,inactive,inactive,inactive,inactive,inactive,inactive,inactive,inactive,inactive,inactive,inactive,inactive,inactive,inactive,inactive,inactive,inactive
CO[C@H]1[C@H](O[C@H]2O[C@@H](C)[C@@H](O[C@@H]3C[C@](C)(O)[C@H](O)[C@H](C)O3)[C@@H](N(C)C)[C@@H]2O)[C@@H](CC=O)C[C@@H](C)[C@@H](O[C@H]2CC[C@H](N(C)C)[C@H](C)O2)/C=C\C=C/C[C@@H](C)OC(=O)C[C@H]1O,inactive,inactive,–,inactive,inactive,–,–,–,–,inactive,–,–,–,–,–,inactive,inactive,inactive,–,inactive
O=C(N/N=C\c1ccc([N+](=O)[O-])o1)c1ccc(O)cc1,1.58 µM (active),3.16 µM (active),2.24 µM (active),3.16 µM (active),–,3.61 µM (active),5.1 µM (active),5.73 µM (active),4.55 µM (active),2.82 µM (active),–,4.55 µM (active),4.55 µM (active),2.56 µM (active),–,2.28 µM (active),5.1 µM (active),2.82 µM (active),3.16 µM (active),3.16 µM (active)
C=C1c2c(Cl)ccc(O)c2C(O)=C2C(=O)[C@@]3(O)C(O)=C(C(N)=O)C(=O)[C@@H](N(C)C)[C@@H]3[C@@H](O)[C@H]12,–,–,inactive,inactive,inactive,–,inactive,inactive,inactive,inactive,inactive,inactive,inactive,inactive,inactive,inactive,inactive,inactive,–,–
Cn1nnnc1SCC1=C(C(=O)O)N2C(=O)[C@@H](NC(=O)[C@@H](O)c3ccccc3)[C@@H]2SC1,inactive,inactive,inactive,inactive,inactive,inactive,inactive,inactive,inactive,inactive,inactive,inactive,–,inactive,inactive,inactive,inactive,inactive,inactive,inactive
NC[C@@H]1O[C@H](O[C@@H]2[C@H](O[C@@H]3O[C@H](CO)[C@@H](O)[C@@H]3O)[C@@H](O)[C@@H](N)C[C@H]2N)[C@@H](N)[C@H](O)[C@@H]1O,inactive,inactive,inactive,inactive,inactive,inactive,inactive,inactive,–,inactive,inactive,inactive,inactive,inactive,inactive,inactive,inactive,inactive,inactive,inactive
CC(=O)OCC(=O)[C@@]12OC(C)(C)O[C@@H]1C[C@H]1[C@H]3C[C@H](F)C4=CC(=O)C=C[C@@]4(C)[C@]3(F)[C@H](O)C[C@@]12C,inactive,inactive,inactive,inactive,inactive,inactive,inactive,inactive,inactive,inactive,inactive,inactive,inactive,inactive,inactive,inactive,inactive,inactive,inactive,inactive
CC(C)(C)NC[C@H](O)COc1cccc2c1C[C@@H](O)[C@@H](O)C2,inactive,inactive,inactive,inactive,inactive,inactive,inactive,inactive,inactive,inactive,inactive,inactive,inactive,inactive,inactive,inactive,inactive,inactive,inactive,inactive
CN[C@H]1[C@@H](O)[C@@H](NC)[C@@H]2O[C@@]3(O)C(=O)C[C@@H](C)O[C@H]3O[C@H]2[C@H]1O,inactive,inactive,inactive,inactive,inactive,inactive,–,inactive,inactive,inactive,inactive,inactive,inactive,inactive,inactive,inactive,inactive,inactive,inactive,inactive
CC(=C(CCOP(=O)(O)O)SC(=O)c1ccccc1)N(C=O)Cc1cnc(C)nc1N,inactive,inactive,inactive,inactive,inactive,inactive,inactive,inactive,inactive,inactive,inactive,inactive,inactive,inactive,inactive,inactive,inactive,inactive,inactive,inactive
